Assay results: PubChem BioAssay

Key:
[1] = molecular target: Tumor necrosis factor receptor superfamily member 10B (Homo sapiens) (UniProt O14763); assay: viability loss of caspase-8 NB7 cells with TRAIL – with/without TRAIL, luminescence panel, confirmation (AID 651596); settings: NB7 neuroblastoma + caspase-8, TRAIL sensitization, NB7 Caspase-8, with TRAIL, mean of runs, at 10 µM, stronger effect = higher value
[2] = as above; settings: NB7 neuroblastoma + caspase-8, without TRAIL, NB7 Caspase-8, without TRAIL, mean of runs, at 10 µM
[3] = molecular target: Tumor necrosis factor receptor superfamily member 10B (Homo sapiens) (UniProt O14763); assay: compound enhancement of TRAIL-induced cell killing – NB7 cells plus caspase-8, luminescence, panel, dose response (AID 652002); settings: NB7 neuroblastoma +caspase-8, TRAIL sensitization, luminescence viability, NB7+Caspase-8, with TRAIL, run 1; at 12.5 µM (top of the series)
[4] = molecular target: Tumor necrosis factor receptor superfamily member 10B (Homo sapiens) (UniProt O14763); assay: as above; settings: NB7 neuroblastoma +caspase-8, TRAIL sensitization, luminescence viability, NB7+Caspase-8, with TRAIL, run 2; at 12.5 µM (top of the series)
[5] = as above; settings: NB7 neuroblastoma +caspase-8, no TRAIL, compound-alone cytotoxicity counter-screen, luminescence viability, NB7+Caspase-8, run 1; at 12.5 µM (top of the series) unless noted
[6] = as above; settings: NB7 neuroblastoma +caspase-8, no TRAIL, compound-alone cytotoxicity counter-screen, luminescence viability, NB7+Caspase-8, run 2; at 12.5 µM (top of the series) unless noted

Chain of Tumor necrosis factor receptor superfamily member 10B (Homo sapiens) (O14763 whole entry, looked up): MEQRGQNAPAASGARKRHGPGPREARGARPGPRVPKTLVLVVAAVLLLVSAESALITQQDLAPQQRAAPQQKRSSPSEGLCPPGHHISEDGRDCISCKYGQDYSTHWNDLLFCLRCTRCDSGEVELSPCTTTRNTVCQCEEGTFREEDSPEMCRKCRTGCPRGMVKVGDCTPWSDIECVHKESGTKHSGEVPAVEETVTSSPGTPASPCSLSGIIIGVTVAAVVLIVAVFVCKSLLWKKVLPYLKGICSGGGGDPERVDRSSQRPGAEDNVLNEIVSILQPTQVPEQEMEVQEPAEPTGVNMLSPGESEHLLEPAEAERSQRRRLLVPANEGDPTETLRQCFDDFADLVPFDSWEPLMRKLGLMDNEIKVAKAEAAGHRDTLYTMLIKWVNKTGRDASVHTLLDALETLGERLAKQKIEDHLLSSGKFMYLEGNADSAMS

SMILES	activity [1] [%]	activity [2] [%]	activity, % sensitization [3] [%]	activity, % sensitization [4] [%]	activity, % sensitization [5] [%]	activity, % sensitization [6] [%]
C#Cc1ccc(NC(=O)C2(C)CCN2C(=O)Cc2ccc(C(C)C)cc2)cc1 (stereo not given)	79.1	49.2	18.4	11.5	1.52	54.8
CCCCN(C)C(=O)c1ccc(Nc2nc(C(N)Cc3ccc(C(F)(F)F)cc3)cs2)nc1 (stereo not given)	56.9	90.2	–	–	–	–
O=C(NC1=NCCS1)c1cc2ccccc2o1	56.6	48.6	45.6	47	8.75	39.6
O=C(Nc1nc2ccccc2s1)c1ccc(OCC2CCCO2)cc1 (stereo not given)	73.5	67	–	–	–	–
COc1ccc(-c2ccc3ccccc3n2)cc1	32.4	16	–	–	–	–
N#Cc1c(/N=C/c2cccs2)sc2c1CCCCC2	65.7	35.4	–	–	–	–
O=C(Nc1ccc(C(=O)O)cc1)/C(=C\C=C\c1ccccc1)NC(=O)c1ccccc1Cl	63.6	53.1	43.1	38.4	36.3	45.9
COc1cc(C2CC(c3cccs3)=NN2C(=O)CCl)ccc1OC(F)F (stereo not given)	99.5	99.5	–	–	–	–
COc1ccc(C(=O)Nc2ccccc2C(=O)Nc2cccnc2)cc1	58.9	55.5	–	–	–	–
O=C(Nc1ccc(Br)cc1F)c1ccc2c(c1)OCCO2	56.6	43	35.1	39.5	7.23	34.6
O=C(N/N=C/c1cccnc1)c1ccc2c(c1)OCCO2	76.2	67	–	–	–	–
COCCNC(=O)c1ccc2c3n(nc2c1)-c1ccccc1CO3	67.6	82	–	–	–	–
COc1cccc2c1C(CO)N1C(C#N)C3CC(C(=O)O)C(C1C2)N3C (stereo not given)	59.9	83.8	–	–	–	–
O=C(/C=C/[C@H]1O[C@@H](n2cnc3c(NC(=O)c4ccccc4)ncnc32)[C@H](O)[C@@H]1O)NCC1CCCO1 (stereo not given in full)	-2.52	-37	–	–	–	–
CCCCCCCCCCCCCCCC[N+](C)(C)CCl	96	94.3	–	–	–	–
Cc1occc1C(=O)O/N=C(\N)c1ccc(Cl)cc1	81.6	84.7	–	–	–	–
COc1ccc(N2Cc3ccc(OC)c(OC)c3C2=O)cc1	40.6	37.8	–	–	–	–
O=c1[nH]c(N/N=C\c2ccc3c(c2)OCO3)nc2ccccc12	53.6	50.5	33.9	44.5	38.2	35.1
CSc1cc(-c2ccc(Cl)cc2)n(Cc2ccccc2)c(=O)c1C#N	72.2	48.5	–	–	–	–
COc1ccccc1/C=C/C1(C(=O)NC2CCCC2)CC(=O)N1c1ccc(F)cc1 (stereo not given)	98	98.1	–	–	–	–
